# Assay outcomes as filed in PubChem.
# Dicer processing: inhibitors of Dicer pre-microRNA processing, primary screen, biochemical, cat-ELCCA, chemiluminescence | cat-ELCCA pre-miR-21 Dicer processing; stronger effect = higher value | z-score at 25 µM | hit rate 6% among 47,000; in the data active = z-score above about 3, passing the limit was not always enough;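 also: plate controls were vehicle for no effect and no enzyme for full effect; higher signal means more uncleaved substrate so more Dicer inhibition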
# Starred values were filed as active, the others as inactive. This is one part of a sample in which hits are shown more often than they occur.
SMILES,Dicer processing
COc1cccc(C2C(C(=O)OCC3CCCO3)=C(C)NC3=C2C(=O)CC(C)(C)C3)c1OC (centres undefined),5.4*
COc1cc(CO)c(CC(=O)NN)cc1OC,0.94
c1ccc(-c2nn3c(-c4ccccc4)nnc3s2)cc1,-0.02
CS(=O)(=O)c1ncc(OCc2ccccc2)cn1,0.25
COc1ccc(/C=C/c2sc3ccc(O)cc3[n+]2C)cc1,-0.77
O=C(Cc1ccccc1)N(c1ccc2oc(=O)sc2c1)S(=O)(=O)c1ccccc1,5.4*
CC(C)(C)NC(=S)Nc1ccccc1C(F)(F)F,-0.62
O=C(Nc1cc2ccccc2s1)NC1Cc2ccccc2C1,-0.16
Nc1ccc2oc(-c3ccccc3F)nc2c1,2.3
C=CCn1cnnc1C(CCC(C)C)CC(C)(C)O (centres undefined),3.8*
Cc1ccc(-c2nnc3c4ccccc4c(C)nn23)cc1S(=O)(=O)N(C)C1CCCCC1,0.96
COc1ccc(N2C(=O)C3CC=CC(C)C3C2=O)cc1 (centres undefined),5.5*
Nc1ccc2nc(/C=C/c3ccccc3)[nH]c2c1,3.2*
Cc1cc(N=CNO)c2ccccc2n1,-0.52
CC(C)COC(=O)Cn1nnc2sc3c(c2c1=O)CCC(C)C3 (centres undefined),3
CC(C)c1ccc2oc(-c3ccc(N)cc3)nc2c1,2.5
Cc1cc(C)nc(N2N=C(CSc3nnnn3-c3ccccc3)CC2=O)n1,-1.5
Cc1cc(C)n(CC(O)c2ccccc2)n1 (centres undefined),2.1
CC1CCc2c(sc(N)c2C(=O)Nc2ccc(Cl)cc2)C1 (centres undefined),1.4
CCc1cc2c(=O)c(-c3nc4ccccc4s3)c(C)oc2c(CN(C)C)c1O,-0.02
Cc1ccc(C)c(S(=O)(=O)N2CCC(C)CC2)c1,-0.73
O=C(NCc1ccco1)C1CCCN1S(=O)(=O)c1ccc2ccccc2c1 (centres undefined),-0.9
CCCCSC1=C(C#N)C(=O)NC(c2ccc(C(=O)O)cc2)S1 (centres undefined),-1.4
COc1nc(N)nc(C23CC4CC(CC(C4)C2)C3)n1,0.1
Nc1ccc2oc(-c3ccc(-c4nc5cc(N)ccc5o4)cc3)nc2c1,1.1
SMILES,Dicer processing
Nc1c(C(=O)Nc2ccccc2)oc2ccccc12,5.4*
COc1cc(C2C(C(=O)OC3CCCCC3)=C(C)NC3=C2C(=O)CCC3)ccc1O (centres undefined),0.83
Cc1ccc(-c2csc3nc(-c4cccs4)oc(=O)c23)cc1,5.4*
COc1ccc2c(c1)[C@@H]1C=CC[C@@H]1[C@H](c1ccc(C(=O)O)cc1)N2,4.2*
Clc1ccc(-c2nc(NCc3ccco3)c3ccccc3n2)cc1,-1.1
COc1ccc(C(=O)CSc2nc(C)cc(C)n2)cc1C,-0.42
COc1ccc(-c2c(C)nn3c(-c4ccccc4)cc(C)nc23)cc1OC,2.2
CSc1c(C#N)c(-c2ccc(Cl)cc2)nn1C,1.2
CC1=C(C(=O)OCCOC(C)C)C(c2coc3ccccc3c2=O)C2=C(CC(C)(C)CC2=O)N1 (centres undefined),1.3
CS(=O)c1scc(-c2cccc(C(F)(F)F)c2)c1C#N (centres undefined),6.6
Oc1ccc(Cl)c(C(c2c[nH]c3ccccc23)c2c[nH]c3ccccc23)c1,0.64
COc1ccc(-c2nnc3c4ccccc4c(C)nn23)cc1S(=O)(=O)NC1CCCCC1,2.5
COc1ccc(C2Nc3ccc4ccccc4c3C3=C2C(=O)CC(C)(C)C3)cc1 (centres undefined),2.4
CNC(=O)NNC(=O)c1ccc(C(C)(C)C)cc1,-2.4
COc1c(Br)cc([N+](=O)[O-])c(OC)c1C(=O)NC(=O)Nc1c(Cl)cc([N+](=O)[O-])cc1Cl,1.1
COc1ccccc1Nc1n[nH]c(=S)s1,-0.72
O=C(CSc1nnc(C2CC2)n1-c1ccc(Cl)cc1)c1ccc(Cl)cc1,0.27
CCCCCOC(=O)C1=C(C)NC2=C(C(=O)CCC2)C1c1ccc(OC)c(Br)c1 (centres undefined),-0.77
COc1ccc(C2C(C(=O)O)c3ccccc3C(=O)N2Cc2ccc(F)cc2)cc1 (centres undefined),2.7
Cc1cc2nc(NC3=NCN(CCCN4CCOCC4)CN3)nc(C)c2cc1C,1.8
Cc1c2n(c3ccccc13)CC/C2=N\Nc1cccc(C(F)(F)F)c1,4.3
CCCCSc1nnc2c(n1)OC(c1ccc([N+](=O)[O-])o1)Nc1ccccc1-2 (centres undefined),0.93
CC1=C(C(=O)OCC2CCCO2)C(c2ccc(N(C)C)cc2)C2=C(CCCC2=O)N1 (centres undefined),1.2
Cc1cc2c(cc1C)NC(c1cc(F)ccc1F)C1=C(CC(C)(C)CC1=O)N2 (centres undefined),0.8
c1ccc(-c2cc(Sc3nnc(-c4ccncc4)n3-c3ccccc3)n3ncnc3n2)cc1,0.93
SMILES,Dicer processing
Cc1nc2c(cnn2-c2ccccc2)c(=O)n1-c1cccc2ccccc12,3.2*
O/N=C/N=C(NOCc1c(F)cccc1Cl)c1ccc(Cl)cc1,-0.95
Cc1nnc(N2C(=O)C(O)=C(C(=O)c3cccs3)C2c2ccc(C(C)(C)C)cc2)s1 (centres undefined),1.1
NS(=O)(=O)c1ccc(-n2nc(C(F)(F)F)cc2-c2cccs2)cc1,7
CCCC(=O)N(c1ccc2oc(=O)sc2c1)S(=O)(=O)c1cccs1,-1.1
CCOc1ccc(C2C(C(=O)c3cc4ccccc4o3)=C(O)C(=O)N2CCN(C)C)cc1OC (centres undefined),2.5
